This is a sample that favours compounds with a hit; in the whole collection about 0.84% have one here.
PPARg SRC3 recr: agonists of human PPARgamma SRC-3 coactivator recruitment | P37231 | biochemical PPARgamma/SRC-3 coactivator recruitment assay | activation, % at 8 µM | 200,000 compounds, 0.26% hits | AID 731; in the data active = activation above about 23%
Target sequence (P37231 whole entry, looked up): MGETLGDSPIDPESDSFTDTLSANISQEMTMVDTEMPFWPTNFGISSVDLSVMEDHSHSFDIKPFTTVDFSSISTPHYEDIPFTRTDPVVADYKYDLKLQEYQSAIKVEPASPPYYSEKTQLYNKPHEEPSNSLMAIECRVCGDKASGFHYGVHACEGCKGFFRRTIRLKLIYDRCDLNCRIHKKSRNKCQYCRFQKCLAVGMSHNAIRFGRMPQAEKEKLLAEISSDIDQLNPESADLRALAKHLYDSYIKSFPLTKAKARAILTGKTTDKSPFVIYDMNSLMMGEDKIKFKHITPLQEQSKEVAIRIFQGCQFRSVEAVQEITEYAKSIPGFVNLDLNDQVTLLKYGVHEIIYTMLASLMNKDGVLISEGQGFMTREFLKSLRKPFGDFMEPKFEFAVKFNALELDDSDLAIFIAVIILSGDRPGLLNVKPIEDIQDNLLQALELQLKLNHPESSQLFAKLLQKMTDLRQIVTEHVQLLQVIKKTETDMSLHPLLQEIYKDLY
SRC1 TRFRET art: TR-FRET artefact, counter-screen to PPARgamma/SRC-1 agonist assay | TR-FRET detection artefact counter-screen, emission ratio; stronger effect = higher value | TR-FRET ratio at 8 µM | 99,000 compounds, 0.34% hits; in the data active = TR-FRET ratio above about 2300
PPARg SRC1 recr: PPARgamma-driven SRC-1 recruitment agonism | activation, % at 8 µM | 200,000 compounds, 0.41% hits | PPARgamma-SRC-1 coactivator recruitment biochemical assay | P37231; in the data active = activation above about 19%
SRC3 TRFRET art: flags TR-FRET format artefacts in PPARgamma SRC-3 recruitment agonist screen; 99,000 compounds, 0.39% hits; TR-FRET ratio at 8 µM; AID 1048; TR-FRET artefact counter-screen, PPARgamma/SRC-3 format; stronger effect = higher value
SRC2 TRFRET art: flags TR-FRET format artefacts in PPARgamma SRC-2 recruitment agonist screen; TR-FRET artefact counter-screen; stronger effect = higher value; TR-FRET ratio at 8 µM; 200,000 compounds, 0.4% hits; AID 1049
PPARg SRC-2 ag: promotes SRC-2 coactivator recruitment by human PPARgamma. P37231. PPARgamma LBD-SRC-2 recruitment, biochemical. activation, % at 8 µM. 200,000 compounds, 0.34% hits. AID 1032; in the data active = activation above about 22%
PPARg SRC2 ag: human PPARgamma SRC-2 recruitment agonism, confirmation; shares compounds with PPARg SRC3 recr; biochemical SRC-2 recruitment by PPARgamma; activation, % at 8 µM; 790 compounds, 52% hits; in the data active = activation above about 22%
PPARg SRC1 ag: human PPARgamma SRC-1 recruitment agonism, confirmation | shares compounds with PPARg SRC3 recr | PPARgamma–SRC-1 coactivator recruitment biochemical assay | activation, % at 8 µM | 790 compounds, 43% hits; in the data active = activation above about 20%
PPARg SRC3 ag: human PPARgamma SRC-3 recruitment agonism, confirmation; shares compounds with PPARg SRC3 recr; activation, % at 8 µM; biochemical PPARgamma-SRC-3 coactivator recruitment, agonist mode; 790 compounds, 29% hits; in the data active = activation above about 24%
Each line names hits and unclear results; the compound was inactive in the other large screens (follow-up assays come after a bar, where shown). Rule as the data show it, unless noted: active = TR-FRET ratio above about 2000; inactive = the rest.

CCc1ccc(NC(=O)CCn2ccnc2C)cc1	none (no result: SRC1 TRFRET art, SRC3 TRFRET art)
CCSc1nc(N)c2c3c(sc2n1)CCC3	PPARg SRC3 recr 32, SRC2 TRFRET art 2185, PPARg SRC-2 ag 28 (no result: SRC1 TRFRET art, SRC3 TRFRET art) | PPARg SRC2 ag inactive | PPARg SRC1 ag inactive | PPARg SRC3 ag inactive
CN1CCN(C(=O)CSc2cc(=O)n(C)c3ccccc23)CC1	SRC1 TRFRET art 2594, PPARg SRC1 recr 34, SRC3 TRFRET art 2760, SRC2 TRFRET art 2614, PPARg SRC-2 ag 38 | PPARg SRC2 ag 29 | PPARg SRC1 ag inactive | PPARg SRC3 ag inactive
O=C(CC1CCCC1)Nc1ccc2c(c1)CCC2	PPARg SRC-2 ag 57.1 (no result: SRC1 TRFRET art, SRC3 TRFRET art)
Cc1cc(C)c2c(=O)[nH]c(SCC(=O)NCc3ccccc3)nc2n1	none (no result: SRC1 TRFRET art, SRC3 TRFRET art)
COc1ccccc1-c1n[nH]c(=S)o1	PPARg SRC3 recr 59, PPARg SRC1 recr 36, SRC2 TRFRET art 2562, PPARg SRC-2 ag 48 (no result: SRC1 TRFRET art, SRC3 TRFRET art) | PPARg SRC2 ag 46 | PPARg SRC1 ag 35 | PPARg SRC3 ag 30
Cc1ccc(Cl)cc1-c1ccc(C=Nc2ccc(N3CCOCC3)cc2)o1	PPARg SRC3 recr 27, SRC1 TRFRET art 2713, PPARg SRC1 recr 33, SRC3 TRFRET art 2494, SRC2 TRFRET art 2256, PPARg SRC-2 ag 37 | PPARg SRC2 ag 47 | PPARg SRC1 ag 34 | PPARg SRC3 ag 28
CN(Cc1cn[nH]c1-c1cc2ccccc2o1)CC1CCOCC1	none
CCCOc1ccc(C2C(C(=O)c3ccco3)=C(O)C(=O)N2CCCn2ccnc2)cc1 (stereo not drawn)	PPARg SRC1 recr 19 (no result: SRC1 TRFRET art, SRC3 TRFRET art) | PPARg SRC2 ag inactive | PPARg SRC1 ag inactive | PPARg SRC3 ag inactive
COC(=O)c1ccc(C2C(C(=O)c3cc4ccccc4o3)=C(O)C(=O)N2CCCN(C)C)cc1 (stereo not drawn)	PPARg SRC3 recr 29, PPARg SRC1 recr 22 (no result: SRC1 TRFRET art, SRC3 TRFRET art) | PPARg SRC2 ag 25 | PPARg SRC1 ag 22 | PPARg SRC3 ag inactive
COc1ccc(-c2cc(-c3ccccc3)nc3ncnn23)cc1	none
COc1cccc(C2C(C(=O)c3cccs3)=C(O)C(=O)N2CCN(C)C)c1OC (stereo not drawn)	none (no result: SRC1 TRFRET art, SRC3 TRFRET art)
O=C(N/N=C/c1ccccc1O)C(=O)Nc1ccccn1	none
COc1ccc(/C=C2/C(=O)N(Cc3ccccc3)N=C2C)cc1	none
Cc1cc2c(N=O)c(NO)ccc2[nH]1	PPARg SRC3 recr 30 (no result: SRC1 TRFRET art, SRC3 TRFRET art) | PPARg SRC2 ag inactive | PPARg SRC1 ag inactive | PPARg SRC3 ag inactive
O=c1c2sccc2nc(SCc2cc(=O)n3cc(Br)ccc3n2)n1Cc1ccccn1	SRC1 TRFRET art 2338, PPARg SRC1 recr 23, SRC3 TRFRET art 2195, SRC2 TRFRET art 2046, PPARg SRC-2 ag 23 | PPARg SRC2 ag inactive | PPARg SRC1 ag inactive | PPARg SRC3 ag inactive
CS(=O)(=O)N1CCC(C(=O)Nc2cccc([N+](=O)[O-])c2)CC1	none
Cc1nnc(N2C(=O)C(O)=C(C(=O)c3ccco3)C2c2ccc(F)cc2)s1 (stereo not drawn)	PPARg SRC3 recr 49, PPARg SRC1 recr 28, SRC2 TRFRET art 2061, PPARg SRC-2 ag 38 (no result: SRC1 TRFRET art, SRC3 TRFRET art) | PPARg SRC2 ag 41 | PPARg SRC1 ag 32 | PPARg SRC3 ag 28
CC(Sc1nnc2ccccn12)C(=O)Nc1ccc2c(c1)OCO2 (stereo not drawn)	none
COC(=O)Cn1c(=NC(=O)c2nc3ccccc3s2)sc2cc(S(C)(=O)=O)ccc21	none
C=CCOc1c(Cl)cc(CNc2ccc(C)c(Cl)c2)cc1OC	none (no result: SRC1 TRFRET art, SRC3 TRFRET art)
CSc1c(SCc2ccccc2)cnn(-c2ccccc2)c1=O	SRC1 TRFRET art 2714, PPARg SRC1 recr 24, SRC3 TRFRET art 2060, PPARg SRC-2 ag 27 | PPARg SRC2 ag 50 | PPARg SRC1 ag 36 | PPARg SRC3 ag 33
Cc1ccc(C2C(C(=O)c3cccs3)=C(O)C(=O)N2c2nnc(C)s2)cc1 (stereo not drawn)	SRC1 TRFRET art 2419, PPARg SRC1 recr 23, SRC3 TRFRET art 2078, SRC2 TRFRET art 2089 | PPARg SRC2 ag inactive | PPARg SRC1 ag inactive | PPARg SRC3 ag inactive
CCN(Cc1ccccc1)C(=O)COC(=O)c1cc(=O)[nH]c2ccccc12	none
COc1ccccc1Cn1c(=O)c2ccccc2n2c(Sc3ncnc4sccc34)nnc12	PPARg SRC3 recr 29, PPARg SRC1 recr 26, SRC2 TRFRET art 3587 (no result: SRC1 TRFRET art, SRC3 TRFRET art) | PPARg SRC2 ag inactive | PPARg SRC1 ag inactive | PPARg SRC3 ag inactive
Cc1nnc(N2C(=O)C(O)=C(C(=O)c3ccco3)C2c2ccc(C(C)(C)C)cc2)s1 (stereo not drawn)	PPARg SRC3 recr 42, PPARg SRC1 recr 31, SRC2 TRFRET art 2126, PPARg SRC-2 ag 28 (no result: SRC1 TRFRET art, SRC3 TRFRET art) | PPARg SRC2 ag 39 | PPARg SRC1 ag 31 | PPARg SRC3 ag 25
Cc1cc([N+](=O)[O-])nn1CCC(=O)Nc1nccs1	none
Cc1ccsc1/C=N/Nc1nc2ccccc2[nH]1	SRC1 TRFRET art 2515
Cc1ccc(NC(=O)CSc2nc3ccccc3c3nc(CCc4c(C)n[nH]c4C)nn23)cc1F	PPARg SRC1 recr 24.7 (no result: SRC1 TRFRET art, SRC3 TRFRET art) | PPARg SRC2 ag inactive | PPARg SRC1 ag inactive | PPARg SRC3 ag inactive
CCOC(=O)c1c(O)c2ccccc2n(CC)c1=O	none
N/C(=N\OC(=O)COc1ccc(Br)cc1)c1cccnc1	none
O=[N+]([O-])c1cc(Br)c(O)c(C=Nc2ccc(N3CCOCC3)cc2)c1	PPARg SRC3 recr 45, SRC1 TRFRET art 2849, PPARg SRC1 recr 61, SRC3 TRFRET art 2532, SRC2 TRFRET art 2845, PPARg SRC-2 ag 64 | PPARg SRC2 ag inactive | PPARg SRC1 ag inactive | PPARg SRC3 ag inactive
O=C(c1cc2c(s1)-c1ccccc1OC2)N1CCN(c2ccccc2)CC1	PPARg SRC1 recr 19, SRC2 TRFRET art 2061 (no result: SRC1 TRFRET art, SRC3 TRFRET art) | PPARg SRC2 ag inactive | PPARg SRC1 ag inactive | PPARg SRC3 ag inactive
Cc1nc2cc(NCc3ccccc3O)ccc2n1Cc1ccccc1	none
CCOC(=O)c1sc2nc(C)nc(SCC(=O)N(CC)C3CCS(=O)(=O)C3)c2c1C (stereo not drawn)	none
C=CCNC(=S)NNC(=O)c1ccc(=O)n(Cc2ccc(Cl)cc2Cl)c1	PPARg SRC3 recr 31 | PPARg SRC2 ag inactive | PPARg SRC1 ag inactive | PPARg SRC3 ag inactive

Screening data deposited in PubChem BioAssay by The Scripps Research Institute Molecular Screening Center.
